Only some compounds are listed: those with a hit (about 4.2% of all), similar ones and a draw of the others.
CCHFV vOTU inh: CCHFV vOTU protease inhibition | Pep-AMC fluorescence | inhibition, % at 11.5 µM | 0.55% of 370,000 active | AID 651958; in the data active = inhibition above about 30%
Mtb FBA inh: Mtb fructose-bisphosphate aldolase inhibition; P9WQA3; 2.3% of 360,000 active; purified M. tuberculosis FBA, fluorescence read-out; inhibition, % at 1 µM
RecA splice inh: Mtb RecA intein splicing inhibition. P9WHJ3. cell-free RecA intein splicing, fluorescence. inhibition, % (concentration not given with the values). 0.75% of 290,000 active. AID 2221; in the data active = inhibition above about 30%
Target sequence (P9WHJ3 whole entry, looked up, canonical isoform): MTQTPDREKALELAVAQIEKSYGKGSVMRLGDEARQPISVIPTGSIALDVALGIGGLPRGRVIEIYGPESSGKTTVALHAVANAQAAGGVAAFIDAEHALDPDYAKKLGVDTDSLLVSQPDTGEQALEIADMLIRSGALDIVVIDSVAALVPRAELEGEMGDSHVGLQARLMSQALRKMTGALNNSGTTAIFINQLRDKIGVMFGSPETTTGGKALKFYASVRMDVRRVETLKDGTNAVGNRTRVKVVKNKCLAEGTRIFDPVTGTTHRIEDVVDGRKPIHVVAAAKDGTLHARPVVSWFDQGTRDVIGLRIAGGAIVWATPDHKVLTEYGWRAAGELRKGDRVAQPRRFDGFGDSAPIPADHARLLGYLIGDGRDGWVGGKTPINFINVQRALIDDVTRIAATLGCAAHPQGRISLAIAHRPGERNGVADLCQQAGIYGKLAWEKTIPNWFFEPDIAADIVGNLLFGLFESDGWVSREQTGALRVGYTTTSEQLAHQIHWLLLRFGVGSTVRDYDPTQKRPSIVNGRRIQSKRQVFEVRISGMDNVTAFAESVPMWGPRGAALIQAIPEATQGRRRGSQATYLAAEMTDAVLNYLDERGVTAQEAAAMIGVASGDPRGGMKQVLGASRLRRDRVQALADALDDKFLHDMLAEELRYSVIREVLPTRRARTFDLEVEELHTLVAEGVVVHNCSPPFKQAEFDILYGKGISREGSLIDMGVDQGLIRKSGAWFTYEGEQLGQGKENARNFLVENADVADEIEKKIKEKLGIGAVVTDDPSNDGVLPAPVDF
GDH-TPI counter-1: GDH-TPI coupled enzyme inhibition counter-screen | inhibition, % at 4.8 µM | 1.2% of 360,000 active | GDH-TPI coupled enzyme counterscreen, NADH absorbance; in the data active = inhibition above about 30%
Mtb FBA confirm: confirmation of M. tuberculosis fructose-bisphosphate aldolase inhibitors; shares compounds with Mtb FBA inh; purified M. tuberculosis FBA, fluorescence read-out; inhibition, % at 1 µM; 78% of 5,600 active
GDH-TPI counter-2: counter-screen for M. tuberculosis FBA inhibitors: GDH-TPI coupled enzyme inhibition. shares compounds with Mtb FBA inh. GDH-TPI coupled enzyme counterscreen, fluorescence. inhibition, % at 1 µM. 81% of 5,600 active. AID 652141; in the data active = inhibition above about 10%
Each line names hits and unclear results; the compound was inactive in the other large screens (follow-up assays come after a bar, where shown). Rule as the data show it, unless noted: active = inhibition above about 27%; inactive = the rest.

COc1ccc(-c2ccc3nnc(SCC(=O)N4CCCC4)n3n2)cc1	Mtb FBA inh 27.3 | Mtb FBA confirm 189.5 | GDH-TPI counter-2 160.2
CC(C)CCNC(=O)c1cc(-c2cccs2)nc2ccccc12	Mtb FBA inh 65 | Mtb FBA confirm inactive | GDH-TPI counter-2 inactive
CCOc1cccc(CNn2cnnc2)c1OCc1ccccc1Cl	none
O=C(Cc1ccccc1)Nc1nnc(-c2cccs2)s1	Mtb FBA inh 68 | Mtb FBA confirm 106 | GDH-TPI counter-2 83
CCOc1ccc(S(=O)(=O)Nc2ccccc2C(=O)NCC2CCCO2)cc1 (stereo not given)	Mtb FBA inh 31 | Mtb FBA confirm 148 | GDH-TPI counter-2 108
COc1ccc(-c2c(NC(=O)c3ccco3)oc3c(C)cccc3c2=O)cc1	Mtb FBA inh 53 | Mtb FBA confirm inactive | GDH-TPI counter-2 inactive
C#CCn1c(=NC(=O)c2sc3ccccc3c2Cl)sc2cc(S(N)(=O)=O)ccc21	Mtb FBA inh 39, GDH-TPI counter-1 42 | Mtb FBA confirm active | GDH-TPI counter-2 active
Cc1nn(Cc2ccccc2)c(C)c1/C=N/NC(=O)c1ccncc1	none
CCN1C(=O)c2cccc3c(S(=O)(=O)N(C(C)=O)c4ccc(OC(C)=O)cc4)ccc1c23	Mtb FBA inh 53 (no result: RecA splice inh) | Mtb FBA confirm active | GDH-TPI counter-2 active
CC(=O)Nc1ccc(NC(=O)N2CCOCC2)cc1	none (no result: RecA splice inh)
COc1ccc(CNC(=O)c2cc3c(=O)n4cccc(C)c4nc3n(CC3CCCO3)c2=N)cc1 (stereo not given)	none
COc1cccc(CNS(=O)(=O)c2c(C)nc3scc(C)n3c2=O)c1	none
CCCOc1ccc2c3c(c(=O)oc2c1)CCCC3	Mtb FBA inh 60.0 | Mtb FBA confirm 97.1 | GDH-TPI counter-2 76.0
O=C(Cn1ncn2c(cc3sccc32)c1=O)NC1CCCC1	none
CCOc1ccc(C(=O)NCC(=O)OCc2csc(-c3ccccc3)n2)cc1	Mtb FBA inh 29 | Mtb FBA confirm 194 | GDH-TPI counter-2 166
CCN(CC)c1ncc(C#N)c(N)n1	none
CCc1nnc(NC(=O)CN2C(=O)N(C)C3(CCCCC3)C2=O)s1	none (no result: RecA splice inh)
COc1ccc2[nH]c3c(NCCN(C(C)C)C(C)C)ncnc3c2c1	Mtb FBA inh 54 (no result: RecA splice inh) | Mtb FBA confirm active | GDH-TPI counter-2 184
COc1ccc(CC(=O)NCc2ccccc2)cc1	none
COc1ccc(C(=O)N2CCC(C)(C(=O)O)C2)c(OC)c1 (stereo not given)	none (no result: RecA splice inh)
O=C(NCc1ccc(F)c(F)c1)C1Cc2c(-c3ccc4c(c3)OCO4)ccnc2O1 (stereo not given)	Mtb FBA inh 49 (no result: RecA splice inh) | Mtb FBA confirm 177 | GDH-TPI counter-2 136
COc1cc2[nH]c3c(=O)n(N)c(=O)[nH]c3c2cc1OC	Mtb FBA inh 34 | Mtb FBA confirm inactive | GDH-TPI counter-2 inactive
CSc1nnc(C2CCN(CC(=O)Nc3ccccc3N3CCOCC3)CC2)n1C	none
CCc1cc(=O)oc2cc(C)cc(OCC(=O)NCc3cccnc3)c12	Mtb FBA inh 71.6 | Mtb FBA confirm active | GDH-TPI counter-2 active
Cc1cccc(Cn2cc(COC(=O)N3CCCC3)nn2)c1	none (no result: Mtb FBA inh, RecA splice inh, GDH-TPI counter-1)
COC(=O)Cc1c(C)c2ccc(OCC(C)=O)c(C)c2oc1=O	Mtb FBA inh 79 | Mtb FBA confirm inactive | GDH-TPI counter-2 inactive
CC(C)(C)c1cc(NC(=O)COC(=O)c2nccnc2N)n(-c2ccccc2)n1	Mtb FBA inh 86.7 | Mtb FBA confirm 46.7 | GDH-TPI counter-2 36.2
COc1ccc(/C=C2\SC(N)=NC2=O)cc1	none
O=C(O)c1ccc2ncc(NC(=O)c3ccc(F)cc3)c(=O)n2c1	none
C=C(C)COc1ccc2c(C)c(CC(=O)OC)c(=O)oc2c1C	Mtb FBA inh 89 (no result: CCHFV vOTU inh, RecA splice inh) | Mtb FBA confirm 76 | GDH-TPI counter-2 62
O=C(O)C1CCN(C(=O)COc2ccc3c4c(c(=O)oc3c2)CCCC4)CC1	Mtb FBA inh 100.3 | Mtb FBA confirm 57.5 | GDH-TPI counter-2 47.9
Cc1cccc(S(=O)(=O)c2c(N)n(-c3ccccc3)c3nc4ccccc4nc23)c1	Mtb FBA inh 73.5 | Mtb FBA confirm 63.3 | GDH-TPI counter-2 50.2
CC1CC(NC(=O)c2cc3c(=O)n4ccccc4nc3n2C)CC(C)(C)C1 (stereo not given)	Mtb FBA inh 72 | Mtb FBA confirm 71 | GDH-TPI counter-2 62
COc1ccc(NC(=O)C(Cl)=C(Cl)Cl)cn1	none
CN1CCCc2cc3c(C(F)(F)F)cc(=O)oc3nc21	Mtb FBA inh 30 | Mtb FBA confirm 130 | GDH-TPI counter-2 111
Cc1ccc(C)c(N2N=C(C(=O)OCc3nnc(-c4ccccc4)o3)CCC2=O)c1	none
Cc1ccc(NC(=O)Cn2cnc3c(oc4nc5c(cc43)COC(C)(C)C5)c2=O)cc1	none
CCCCC(c1nnnn1CCOC)N1CCN(CC)CC1 (stereo not given)	Mtb FBA inh 38 (no result: RecA splice inh) | Mtb FBA confirm 91 | GDH-TPI counter-2 62
O=C(Cc1ccc(Cl)cc1)NCc1ccccc1Cl	none
CCCn1c(N)c(N(CCOC)C(=O)COC(=O)c2ccccc2NCCO)c(=O)[nH]c1=O	Mtb FBA inh 90 | Mtb FBA confirm 122 | GDH-TPI counter-2 103
O=C(c1ccco1)N1N=C(c2cccs2)CC1c1ccc(F)cc1 (stereo not given)	none
Cc1cccc2c1-c1sc(C(=O)Nc3cccnc3)cc1CO2	Mtb FBA inh 100.7 | Mtb FBA confirm inactive | GDH-TPI counter-2 inactive
O=C(O)c1cc(-c2ccc(/C=N/Nc3ccc([N+](=O)[O-])cn3)o2)ccc1Cl	none (no result: RecA splice inh)
COCCCNC(=O)c1cn(CCOC)c(=O)c2c1c1ccccc1n2C	Mtb FBA inh 37.1 | Mtb FBA confirm 89.8 | GDH-TPI counter-2 96.5
CC1(C)Cc2c(c(N3CCCC3)nc3sc(C(=O)Nc4ccccc4)c(N)c23)CO1	Mtb FBA inh 34 | Mtb FBA confirm active | GDH-TPI counter-2 active
Cc1cc(=O)oc2cc(OC(C)C(=O)NCCCn3ccnc3)ccc12 (stereo not given)	none
CCCCN(C)CCNC(=O)c1cc2c(-c3cccc(OC)c3)nn(C)c2s1	Mtb FBA inh 41.5 | Mtb FBA confirm 46.5 | GDH-TPI counter-2 27.4
CC(C)c1nnc(NC(=O)C2CCN(C(=O)Nc3ccc(Cl)cc3)CC2)s1	none
CC(=Nc1ccccc1)C1=C(O)C(Cc2cccc(F)c2)NC1=O (stereo not given)	none (no result: RecA splice inh)
CN1C(=O)c2ccc(NC(=O)CCS(=O)(=O)c3ccccc3)cc2C1=O	Mtb FBA inh 34.6 | Mtb FBA confirm 83.0 | GDH-TPI counter-2 60.6
O=[N+]([O-])c1cc2ncccc2c2ncccc12	none (no result: RecA splice inh)
CCOC(=O)CC[C@H](NC(=O)Cn1cnc2c(NCc3ccccc3)ncnc21)C(=O)OCC	none (no result: RecA splice inh)
COc1cccc(C2Nc3ccccc3C(=O)N2Cc2ccccc2)c1 (stereo not given)	Mtb FBA inh 61 | Mtb FBA confirm inactive | GDH-TPI counter-2 18
C/C=C(/C)C(=O)O[C@@H]1c2c(ccc3ccc(=O)oc23)O[C@@H]1C(C)(C)OC(C)=O	none
Fc1ccccc1/C=N/N1CCN(Cc2ccccc2Cl)CC1	none
